Compound activity (PubChem)
The list is not random: actives were taken first. Their share in the collection is about 0.88%.
IL-2 act: activates IL-2 in a cell-based reporter assay; AID 652025; hit rate 0.065% among 360,000; activation, % (series mostly up to about 46 µM); IL-2 activation reporter assay, cell-based qHTS; stimulated with anti-CD3/CD4/CD28 beads; in transgenic mouse T cells; in the data active = activation above about 50%; inconclusive = mostly about 30% to 49%; note: 0% is about no effect
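Unstimulated transgenic mouse T cells preincubated 60 min with compound, then stimulated with anti-CD3/anti-CD4-coated beads plus anti-CD28 for 18 h at 37 degrees C. IL-2 response read as EGFP and DsRed fluorescence by plate cytometry.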
CBFb-RUNX1 inh: blocks binding between human CBF-beta and RUNX1; Q01196+Q13951; 230,000 tested, under 10 active; AlphaScreen CBFb-His/RUNX1-biotin binding, biochemical; Potency, µM (series often up to 59.8 µM), for the others: at the top dose activity, negative = inhibition, hits mostly inhibitors; note: % of control where 0% means no effect
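Proteins preincubated together for 20 min at RT before compound addition; 15 min later, nickel and streptavidin beads were added and left 90 min prior to AlphaScreen measurement.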
TRHR agonist-1: TRH receptor (human) agonism; hit rate 0.18% among 360,000; P34981; activation, % at 2 µM; AID 493084; TRHR cells, calcium flux fluo-8, FDSS agonist mode; in the data active = activation above about 30%; note: 0% is about no effect
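TRHR-expressing cells, plated overnight in medium with 10% serum, were loaded with fluo-8 calcium dye at room temperature. After a 10 s baseline, library compound was pin-added and calcium release was recorded kinetically (ex 480/em 530) as agonist response.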
TRHR enhancer-1: TRH receptor (human) allosteric enhancement; hit rate 0.66% among 360,000; enhancement, % at 2 µM; P34981; TRHR cells, fluo-8 calcium fluorescence, EC20 TRH enhancement; in the data active = enhancement above about 30%; note: 0% is about no effect
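Enhancer read-out: after compound pinning and an initial kinetic agonist-mode read, an EC20 of TRH (10 nM final) was injected and fluo-8 calcium signal (Ex 480/Em 530) followed at 1 s/cycle for 100 cycles in TRHR-expressing cells.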
MBNL1-CUG inh: inhibitors of human MBNL1 binding to CUG repeat RNA. Q9NR56. TR-FRET MBNL1-His/biotin-(CUG)12 binding, 665/545 ratio. Potency, µM (doses to about 57.5 µM), for inactives: at the highest dose activity change, negative = inhibition, most hits filed as inhibitors. hit rate 0.036% among 280,000. AID 2675; active = well fitted inhibition curve with a large enough effect in the signal ratio, with a control signal flat, not every such curve was filed as active; inconclusive = small, poorly fitted or top-dose-only effect, or effect the other way, or a change in a side signal; inactive = no such curve, though single readings can be large or run the other way; the % refers to the signal ratio; note: potency is the fitted concentration of half-maximal effect; % is set by controls: 0 for no effect and ±100 for the full control effect
Target sequence (Q9NR56 whole entry, looked up): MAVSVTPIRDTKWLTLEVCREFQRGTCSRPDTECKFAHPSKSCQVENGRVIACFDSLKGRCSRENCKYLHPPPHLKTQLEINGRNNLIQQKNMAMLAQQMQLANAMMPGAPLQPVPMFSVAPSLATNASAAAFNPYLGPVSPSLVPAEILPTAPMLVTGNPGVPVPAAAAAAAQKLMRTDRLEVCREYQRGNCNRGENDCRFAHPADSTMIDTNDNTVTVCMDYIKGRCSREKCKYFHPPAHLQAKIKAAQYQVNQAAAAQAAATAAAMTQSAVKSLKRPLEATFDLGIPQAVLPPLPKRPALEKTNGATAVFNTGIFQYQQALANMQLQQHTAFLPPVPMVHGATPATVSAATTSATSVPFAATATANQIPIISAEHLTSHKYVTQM
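Compounds (final 92 nM to 58 uM) are added to His-tagged MBNL1 and biotin-(CUG)12, then terbium anti-His antibody and streptavidin-XL665 (5 nM final). After 60 min at room temperature, the 665/545 nm ratio is read.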
Epigenetic reg: epigenetic control regulation, reporter derepression. AID 1865. murine LDR cells, GFP reporter derepression, 30 h. hit rate 0.2% among 280,000. Potency, µM (series often up to 53.9 µM), without a hit: at the top dose GFP activation, hits mostly activators; note: potency is the fitted concentration of half-maximal effect; % of control where 0% means no effect; nearly all actives have a fitted effect of over 60% in size
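GFP-positive cell count by laser-scanning cytometry (objects 20–120 um) after 30 h, 37 C compound exposure of murine LDR cells; reporter is CMV-GFP integrated at a silenced locus, inducible by HDAC or DNMT inhibitors.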
TRHR enhancer-2: human TRH receptor allosteric enhancement confirmation. shares compounds with TRHR enhancer-1. TRH receptor cell assay, enhancer confirmation qHTS. activity change, negative = inhibition, % at 46.1 µM. 970 tested, under 10 active. AID 493076;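 note: compound effect scored on response to added TRH at EC20 of 10 nM; 0% is about no effect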
TRHR agonist-2: human TRH receptor agonism confirmation. hit rate 8% among 970. AID 493078. shares compounds with TRHR enhancer-1. Potency, µM (doses to about 46.1 µM), inactives show at the highest dose activation, most hits filed as activators. TRHR-expressing cells, agonist activation read-out; note: potency is the fitted concentration of half-maximal effect; 0% is about no effect; nearly all actives have a fitted effect of over 75% in size
* hit, by the source's call; ? = inconclusive; . = no result shown. Unless noted, calls come from the whole dose curve; as a rule, active = well fitted curve in the direction sought with a large enough effect; inconclusive = small, poorly fitted or top-dose-only effect, or another doubt; inactive = no such curve, though single readings can be large; an effect the other way counts as inactive or inconclusive.

SMILES | IL-2 act | CBFb-RUNX1 inh | TRHR agonist-1 | TRHR enhancer-1 | MBNL1-CUG inh | Epigenetic reg | TRHR enhancer-2 | TRHR agonist-2
Cc1cc(=O)oc2c(CN3CCCC3)c(O)c(Cl)cc12 | 6 | . | -2 | 59* | 26% | . | -12 | 3%
Cc1cc(Nc2ccc(Cl)cc2)nc(NCc2ccccc2)n1 | -1 | 6% | -1 | 1 | 6% | 0% | . | .
COc1cc2[nH]c(=O)n(Cc3ccc(C(=O)N4CCN(c5cccc(C)c5C)CC4)cc3)c(=O)c2cc1OC | . | . | -1 | 1 | . | 1% | . | .
O=C(NCCS(=O)(=O)N1CCN(c2ccccc2)CC1)C(c1ccccc1)c1ccccc1 | . | . | 0 | -2 | . | 0% | . | .
COc1ccc(NC(=O)CNS(=O)(=O)c2ccc(Cl)cc2)cc1 | -1 | 9% | -1 | 44* | -5% | 1% | -8 | 1%
COC(=O)c1nc(Nc2cc(F)cc(F)c2)nc(NC2CCCC2)n1 | . | . | 2 | -1 | . | . | . | .
Cc1cccc(-n2cnc3cc(C(=O)NC4CCCCCC4)ccc32)c1 | . | . | 0 | 2 | . | 6% | . | .
CCCN1C(=O)c2cccc3c(N4CCCCC4)ccc(c23)C1=O | 1 | ? | 22 | 8 | . | 8% | . | .
CC(C)c1c(C(=O)N/N=C/C=C/c2ccccc2)nnn1-c1nonc1N | 0 | . | 0 | 76* | 15% | . | 9 | 1%
COc1ccc(NC(=O)COc2ccc3c(c2)CCC3)cc1 | 2 | 18% | 0 | 42* | -4% | 0% | -6 | 0%
c1ccc(-n2cccc2CNC2CCCCC2)cc1 | -3 | 14% | 0 | 48* | 5% | -4% | -5 | 9%
COc1ccc(-c2cc(C(F)F)nc(-n3nc(C)cc3C)n2)cc1 | -3 | 8% | -1 | 53* | -4% | -1% | -9 | 2%
COc1cc(/C=C2\SC(=S)N(Nc3ncc(C(F)(F)F)cc3Cl)C2=O)ccc1O | 0 | -24% | 47* | 26 | ? | 1% | 1 | ?
CCCN1C=CC(=CC=C(C#N)C#N)C=C1 | 2 | -1% | 42* | -1 | ? | 1% | -1 | 18µM*
Cc1c(Cl)cccc1-n1ncc(C(=O)NCCN2CCN(C)CC2)c1C1CCN(C(=O)OC(C)(C)C)CC1 | . | . | 1 | 24 | . | -1% | . | .
COc1ccccc1NS(=O)(=O)c1cccc(C(=O)N/N=C/c2c(C)nn(-c3ccccc3)c2N2CCCC2)c1 | 0 | 2% | 27 | 1 | 18% | 0% | 5 | -1%
CCc1ccc(NC(=O)C[n+]2cc(-c3ccc(C)cc3)n3c2CCC3)cc1 | 0 | 5% | 0 | 42* | -15% | 3% | -1 | -1%
O=C(COC(=O)c1c2c(nc3ccccc13)/C(=C/c1cccc([N+](=O)[O-])c1)CCC2)NC1CCS(=O)(=O)C1 (stereo unspecified) | -1 | -27% | 1 | 42* | 16% | 1% | 0 | 1%
COc1cc2cc(CN(CCc3ccccc3C)C(=S)NCCCN(C)C)c(=O)[nH]c2cc1OC | -1 | -7% | 0 | -2 | -5% | 0% | . | .
Cn1nnnc1SCc1c(F)cccc1F | 4 | 7% | 0 | 42* | 1% | 1% | ? | 2%
Cc1onc(-c2ccccc2Cl)c1C(N)=O | 0 | 2% | 1 | 22 | -5% | -2% | . | .
CCC1(C)Cc2c(sc3c2c(=O)n(C)c2nnc(SCCc4ccccc4)n32)CO1 (stereo unspecified) | 0 | 2% | 0 | 65* | -7% | 0% | -9 | 0%
O=C(COC(=O)c1cnccn1)Nc1c(Cl)cc(Cl)cc1Cl | 0 | . | 1 | 47* | . | . | -2 | -1%
Cc1ccc(OCC(=O)Nc2sc3c(c2C(N)=O)CCCC3)c(C(C)(C)C)c1 | . | . | 0 | 8 | . | -1% | . | .
CC(C)CCN1CCN(CCCc2ccccc2)CC1CCO (stereo unspecified) | 0 | . | 0 | 5 | -4% | . | . | .
SMILES | IL-2 act | CBFb-RUNX1 inh | TRHR agonist-1 | TRHR enhancer-1 | MBNL1-CUG inh | Epigenetic reg | TRHR enhancer-2 | TRHR agonist-2
CCN1C(=O)c2cccc3c(S(=O)(=O)Nc4ccccc4OC)ccc1c23 | 0 | 7% | 56* | 18 | ? | -1% | -6 | ?
CC1(C)CC2CC(C)(CN2S(=O)(=O)c2ccc(C(=O)Nc3ccc(S(=O)(=O)N4CCOCC4)cc3)cc2)C1 (stereo unspecified) | -3 | -4% | 2 | -6 | . | 0% | . | .
Cc1ccc2c(c1)sc(C)[n+]2CCCS(=O)(=O)[O-] | -2 | -14% | 1 | -1 | -9% | 4% | . | .
COc1ccc(Nc2nc(N)c([N+](=O)[O-])c(N3CCN(C)CC3)n2)cc1 | 0 | . | 0 | 46* | ? | . | 1 | 1%
CCOC(=O)c1c(/N=C/N(C)C)sc(C)c1C | -1 | -10% | 0 | 9 | -3% | 0% | . | .
CC(NC(=O)Cc1ccc(NC(=O)N2CCSc3ncccc32)cc1)c1ccccc1 (stereo unspecified) | . | . | 1 | -1 | . | 1% | . | .
COc1ccc(N(C(C)C(=O)N(C)Cc2ccccc2)S(C)(=O)=O)cc1 (stereo unspecified) | 0 | . | 0 | 50* | 0% | . | 1 | 0%
Nc1c(C(=O)C2CC2)sc2nc(-c3ccccc3)cc(C(F)(F)F)c12 | 1 | 3% | 43* | 10 | -8% | 5% | 9 | 8.2µM*
CC1CCCN(C(=O)Cn2nnc(-c3ccc(S(C)(=O)=O)cc3)n2)C1 (stereo unspecified) | 0 | . | 0 | 41* | -1% | . | -3 | -1%
O=c1[nH]c(N2CCN(Cc3ccccc3)CC2)nc2c1CCC2 | 0 | 5% | -1 | 41* | -23% | -3% | -3 | -1%
CCOC(=O)N1CCc2c(sc(NCc3ccc(OC)c(Br)c3)c2C(=O)Nc2cc(OC)ccc2OC)C1 | . | . | 0 | -3 | . | -1% | . | .
Cc1ccc(Cn2c(CN3CCC(C(=O)NCCc4ccccc4)CC3)cc3ccccc32)cc1 | . | . | 1 | 14 | . | 0% | . | .
Cc1cccc(NS(=O)(=O)c2cc3c4c(c2)CCN4C(=O)CC3)c1C | -3 | . | 0 | 45* | . | . | 7 | -1%
